# Laboratory results from PubChem BioAssay AID765 (NMMLSC, 2007).
# Values without a mark were called inactive. Cut-off read from the data, not from the text of the source: active = inhibition above about 31%; inactive = the rest.
# Molecular target: N-formyl peptide receptor 2 (Homo sapiens) (UniProt P25090)
# Assay: human FPR2 ligand displacement single-point screen – cell-based, flow cytometry, single concentration (AID 765)
# Settings: FPRL1-expressing cells, fluorescent ligand binding inhibition, hits give high values; at 5.1 µM unless noted
# N-formyl peptide receptor 2 (Homo sapiens), sequence (P25090 whole entry, looked up): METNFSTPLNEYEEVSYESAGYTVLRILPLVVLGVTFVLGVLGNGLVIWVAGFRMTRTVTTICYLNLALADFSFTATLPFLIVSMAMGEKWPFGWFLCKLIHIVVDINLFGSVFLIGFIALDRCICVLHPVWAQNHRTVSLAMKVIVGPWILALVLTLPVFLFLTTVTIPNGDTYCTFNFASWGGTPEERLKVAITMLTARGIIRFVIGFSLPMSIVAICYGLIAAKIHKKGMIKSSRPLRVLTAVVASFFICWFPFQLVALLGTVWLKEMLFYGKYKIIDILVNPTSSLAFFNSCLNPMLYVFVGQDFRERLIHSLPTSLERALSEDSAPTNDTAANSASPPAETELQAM
row,SMILES,inhibition
1,COc1ccc(-c2cn3cccnc3n2)cc1NC(=O)C(C)Oc1ccccc1 (configuration not stated),-8.6% [at 5.7 µM]
2,CCOC(=O)N1CCN(c2nc(-c3ccccc3)c3cc(C)ccc3n2)CC1,3.4% [at 5.9 µM]
3,O=C(O)CCCC(=O)N1CCN(c2nc(-c3ccccc3)c3ccccc3n2)CC1,-1.7% [at 5.5 µM]
4,COc1ccc(-c2cc(C(F)(F)F)nc(N3CCN(C)CC3)n2)cc1,-15.1% [at 6.3 µM]
5,COc1ccc(-c2cn3cccnc3n2)cc1NC(=O)c1c(-c2ccccc2Cl)noc1C,13.3% [at 4.8 µM]
6,O=C(C1CCCCC1)N1CCN(c2nc(-c3ccccc3Cl)c3cc(Br)ccc3n2)CC1,-6.3% [at 4.3 µM]
7,Clc1ccccc1N1CCN(c2nc(-c3ccccc3)c3cc(Br)ccc3n2)CC1,5.1% [at 4.6 µM]
8,COc1ccc(-c2cn3cccnc3n2)cc1NC(=O)c1cc(C)cc(C)c1,4.9% [at 6 µM]
9,O=C(O)/C=C/C(=O)N1CCN(c2nc(-c3ccccc3)c3ccccc3n2)CC1,6.6% [at 5.7 µM]
10,COc1ccc(C2CC(=O)c3cnc(N4CCN(Cc5ccc6c(c5)OCO6)CC4)nc3C2)c(OC)c1 (configuration not stated),-2.7% [at 4.4 µM]
11,COc1ccc(-c2cn3cccnc3n2)cc1NC(=O)CCCc1ccccc1,-8.7% [at 5.8 µM]
12,COc1ccc(-c2cn3cccnc3n2)cc1NC(=O)c1ccc(Cl)cc1,3% [at 5.9 µM]
